Source: the supplement of paper PMC10681739

biological target: T1, ETS1 (UniProt P14921); experiment: TF binding intensity (PBM fluorescence), negative control probe (arbitrary fluorescence units); higher = stronger binding
T1 sequence: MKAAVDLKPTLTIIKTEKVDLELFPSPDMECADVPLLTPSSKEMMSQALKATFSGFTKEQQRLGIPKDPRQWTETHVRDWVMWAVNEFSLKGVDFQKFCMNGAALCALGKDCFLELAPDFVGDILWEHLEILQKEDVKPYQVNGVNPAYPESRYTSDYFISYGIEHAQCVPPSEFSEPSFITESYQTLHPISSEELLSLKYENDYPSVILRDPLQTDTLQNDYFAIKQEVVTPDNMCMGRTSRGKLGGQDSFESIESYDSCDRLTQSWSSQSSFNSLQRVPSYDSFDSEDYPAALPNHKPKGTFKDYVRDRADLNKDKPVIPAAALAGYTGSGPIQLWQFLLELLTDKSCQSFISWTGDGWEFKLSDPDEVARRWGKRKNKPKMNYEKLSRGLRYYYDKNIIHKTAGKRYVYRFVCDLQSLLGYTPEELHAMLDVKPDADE
Procedure: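 gcPBM negative-control 36-bp genomic probes lacking TF binding sites. Each was incubated with recombinant human ETS1 or RUNX1 alone and detected by antibody fluorescence. Values are medians over replicate spots (4 spots for the ETS1-RUNX1 arrays, 3 for the ETS1-ETS1 array). The probes sit in constant array flanks that are not printed.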

**Q.** “GTTAAGTACCTGAATGAGCACTGGACCAGAGCCGGG (protein concentration 10 nM)” was tested. Which TF binding intensity did it give?
**A.** 106

**Q.** Which TF binding intensity does the source give for “CTCTACCTACAAAAAGACTGCAATTGTGTTACCTTT (protein concentration 10 nM)” here?
**A.** 132

**Q.** Which TF binding intensity does the source give for “GAAGAGCAGGCCTGGCGTCTGCCCGTGCCAGTGTTT (protein concentration 10 nM)” here?
**A.** 102

**Q.** How did the TF binding intensity turn out when “TATTTTCCAAAAGTGGCCACAACAACATCTGCCAAC (protein concentration 1 nM)” was run?
**A.** 442

**Q.** “CGCCAGGGGGAGCAACAGAAATCCACACCAGGGAAG (protein concentration 10 nM)” was tested. Which TF binding intensity did it give?
**A.** 173

**Q.** “AAAAAAATAGCTTTAACCACAAAAACTCCTTGAAAA (protein concentration 1 nM)” was tested. Which TF binding intensity did it give?
**A.** 514

**Q.** With “GTTTGGCTTTCAGAGTGTGGTTTGGATTCCTAACAG (protein concentration 1 nM)” as the sequence, how does the TF binding intensity read?
**A.** 450

**Q.** “TTTCTTCACACCACAAGCAGAGAGCAGCGAGAGAGA (protein concentration 10 nM)” was tested. Which TF binding intensity did it give?
**A.** 136

**Q.** With “AATCCAATGGGGTTTCTGTGTAATTAATAACATCTA (protein concentration 10 nM)” as the sequence, how does the TF binding intensity read?
**A.** 120

**Q.** For “ATACATACCTTTCACCCTCCATTGTGTGAGGCCCAG (protein concentration 10 nM)”, which TF binding intensity is on record?
**A.** 114

**Q.** With “TTTCTGTTTTGTTTTATTTTGTTTGTTTTTATTCTG (protein concentration 10 nM)” as the sequence, how does the TF binding intensity read?
**A.** 128

**Q.** “TGGCCTGGGAAAGAACCCACAGGCTTCTGGTTGCTG (protein concentration 1 nM)” was tested. Which TF binding intensity did it give?
**A.** 597

**Q.** With “CTCCTAATTCTGCATGCAACACTCTCCAGAGAGCTG (protein concentration 10 nM)” as the sequence, how does the TF binding intensity read?
**A.** 136

**Q.** Which TF binding intensity does the source give for “TTCAAAGCACATTCACCCACATGATCCTATTGATCT (protein concentration 1 nM)” here?
**A.** 468

**Q.** “ATGTTTTCGGTTCTTAGGACCCAGGTGCTCACCACA (protein concentration 10 nM)” was tested. Which TF binding intensity did it give?
**A.** 106

**Q.** With “AAGTCCCTCCTCTAAACCACTTTGATGAGGACCAAA (protein concentration 1 nM)” as the sequence, how does the TF binding intensity read?
**A.** 387

**Q.** How did the TF binding intensity turn out when “GGCTCCTATATTAAAATTGGTATTAGTAGACAATGT (protein concentration 10 nM)” was run?
**A.** 131

**Q.** “GGTAATAGTTACTGCTGTGGTCTGAATGTTTGTGTC (protein concentration 1 nM)” was tested. Which TF binding intensity did it give?
**A.** 555

**Q.** “TTAATTAAGCGGTTTATATCAAGAAAAAGGCATTTC (protein concentration 10 nM)” was tested. Which TF binding intensity did it give?
**A.** 115

**Q.** Which TF binding intensity does the source give for “ACATCTCATGGTTTTAAAGTAAATGAATTAAAAGTC (protein concentration 10 nM)” here?
**A.** 116

**Q.** For “CTGCTGGGTGGAGTGTGGACAAGCGGCCTTTGCATC (protein concentration 10 nM)”, which TF binding intensity is on record?
**A.** 150

**Q.** “TTTAAAAAATCTACTCTGTCCCTTAAAAGGCCGTTT (protein concentration 10 nM)” was tested. Which TF binding intensity did it give?
**A.** 107

**Q.** With “GCTGGGGTTTGCTGCCTGGAGGCAGCCTGTCCAGGA (protein concentration 10 nM)” as the sequence, how does the TF binding intensity read?
**A.** 109

**Q.** With “CCAGCAGCAGTTGTGAATTGGGTAATTTAATGAAAA (protein concentration 10 nM)” as the sequence, how does the TF binding intensity read?
**A.** 116

**Q.** How did the TF binding intensity turn out when “TTCATAACGTTATACACCACAATGCTAAAAAAATGA (protein concentration 1 nM)” was run?
**A.** 672

**Q.** For “CTTAGTTCAGTGTAAGGGGCCTGGTTGTTGGATTTT (protein concentration 10 nM)”, which TF binding intensity is on record?
**A.** 119

**Q.** With “GAGGGTCCCGGCTCTGCCGCAGGCGGGCGGGGCAGA (protein concentration 1 nM)” as the sequence, how does the TF binding intensity read?
**A.** 339

**Q.** For “GGTATCGAGCTCGGGGGACTGGGCTGCGGGGGACGT (protein concentration 10 nM)”, which TF binding intensity is on record?
**A.** 264

**Q.** “GAGCATCACAAGGTCAGAGGAGGGGGCGGCCAGGGT (protein concentration 10 nM)” was tested. Which TF binding intensity did it give?
**A.** 240

**Q.** Which TF binding intensity does the source give for “AGGCATAACAGAAAAACCTCAACTTAAATAGTGCTG (protein concentration 1 nM)” here?
**A.** 626

**Q.** With “TCAGCAGCTCGTGCTGCTTGAAGTGCTGGGGGCGAG (protein concentration 10 nM)” as the sequence, how does the TF binding intensity read?
**A.** 153

**Q.** With “GCTTTTTTTTTCTGTTGTGGGAGAAAGATGAGAGTC (protein concentration 1 nM)” as the sequence, how does the TF binding intensity read?
**A.** 535

**Q.** How did the TF binding intensity turn out when “ATATATAGTAACCACATGATTAATAATAATAATGCA (protein concentration 10 nM)” was run?
**A.** 119

**Q.** How did the TF binding intensity turn out when “ACGAAAGTAAACAGTACTAGGTGCAGGGGCTTTAAT (protein concentration 10 nM)” was run?
**A.** 117

**Q.** “TTATGAACTGTATCATGTGGTTTGAGTTTAATTTGG (protein concentration 1 nM)” was tested. Which TF binding intensity did it give?
**A.** 487

**Q.** How did the TF binding intensity turn out when “TAAGTATTAAGAGTTGCAACACTCTAATCAAGGATA (protein concentration 10 nM)” was run?
**A.** 102

**Q.** For “ATATTCTCTTACATAACCACAGTACATTTATCAGCC (protein concentration 1 nM)”, which TF binding intensity is on record?
**A.** 573

**Q.** How did the TF binding intensity turn out when “GTTTTGCAACTCTTATTCCAAGTGGACACCCAGAAA (protein concentration 10 nM)” was run?
**A.** 140

**Q.** For “CAGGTGGATGACTCAGCTGGAGAACAAAGTGGCTTC (protein concentration 10 nM)”, which TF binding intensity is on record?
**A.** 122

**Q.** How did the TF binding intensity turn out when “TCTGAATGCTAAGCTCATCGAAGACGCCCAGCACTT (protein concentration 10 nM)” was run?
**A.** 123
